Measurements: PubChem BioAssay (NCATS)
Inconclusive results are not listed. Where a call stands in place of a potency, no number is given. A number with no mark means an inactive call. Activity calls are given as the source filed them. Calls follow the shape of the full dose curve. Bridge positions count the residues as written; N and C are the ends. Square brackets hold non-standard residues; d marks the D form. Peptide text beside a SMILES is read from it. Orn = NCCC[CH](N)C(=O)O; Mpa = O=C(O)CCS

Test: Primary qHTS for Vero E6 cytotoxicity: counterscreen for inhibitors of SARS-S pseudo-typed particle cell entry (AID 1479150)
Settings: cell viability; series mostly up to 57.1 µM

Structure (SMILES)	Potency
O=C(O)C1CCc2cc(C3CCCCC3)c(Cl)cc21 (stereo not given)	inactive
O=C(O)CCSC[C@H]1O[C@@H]2O[C@H]3[C@H](O)[C@@H](O)[C@@H](O[C@H]4[C@H](O)[C@@H](O)[C@@H](O[C@H]5[C@H](O)[C@@H](O)[C@@H](O[C@H]6[C@H](O)[C@@H](O)[C@@H](O[C@H]7[C@H](O)[C@@H](O)[C@@H](O[C@H]8[C@H](O)[C@@H](O)[C@@H](O[C@H]9[C@H](O)[C@@H](O)[C@@H](O[C@H]1[C@H](O)[C@H]2O)O[C@@H]9CSCCC(=O)O)O[C@@H]8CSCCC(=O)O)O[C@@H]7CSCCC(=O)O)O[C@@H]6CSCCC(=O)O)O[C@@H]5CSCCC(=O)O)O[C@@H]4CSCCC(=O)O)O[C@@H]3CSCCC(=O)O	inactive
O=S(=O)(O)CCCS(=O)(=O)O	inactive
CC(=O)O[C@]1(C(C)=O)CC[C@H]2[C@@H]3C[C@H](C)C4=CC(=O)C=C[C@]4(C)[C@@]3(F)[C@@H](O)C[C@@]21C	inactive
CN(CCCCCCCCCCN(C)C(=O)Oc1cccc([N+](C)(C)C)c1)C(=O)Oc1cccc([N+](C)(C)C)c1	inactive

Test: Cytotoxicity counterscreen for inhibitors of SARS-CoV-2 cell entry (AID 1645845); also: nearly all actives have a fitted effect of over 50% in size
Settings: cell viability (SARS-CoV-2 entry assay cells); series mostly up to 57.1 µM
In short: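 Counterscreen run in the same HEK293-ACE2 line as the pseudotyped-particle entry assay, without particles. Viability after 48 h at 37 C was read as ATP luminescence, scaled between cell-containing and cell-free wells.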

Structure (SMILES)	Potency	activity change, negative = cytotoxicity	outcome
N#Cc1cc(-c2n[nH]c(-c3ccncc3)n2)ccn1	inactive		
CC(C)OC(=O)CCC/C=C\C[C@@H]1[C@@H](CC[C@@H](O)CCc2ccccc2)[C@H](O)C[C@@H]1O		-2.53% [at 11.3 µM]	
Cn1nnnc1SCC1=C(C(=O)O)N2C(=O)[C@H](NC(=O)C(O)c3ccccc3)C2SC1 (stereo not given in full)	inactive		
C[N+]1(C)C2CC[C@H]1CC(OC(=O)C(O)c1ccccc1)C2 (stereo not given in full)	inactive		
COC(=O)N[C@H](C(=O)N1CCC[C@H]1C(=O)Nc1ccc([C@@H]2CC[C@@H](c3ccc(NC(=O)[C@@H]4CCCN4C(=O)[C@@H](NC(=O)OC)C(C)C)cc3)N2c2ccc(C(C)(C)C)cc2)cc1)C(C)C	inactive		
C=CC[N@@+]12CC[C@]34c5ccccc5N5/C=C6\C7N(/C=C(\C53)[C@@H](C[C@@H]41)/C(=C/CO)C2)c1ccccc1[C@@]71CC[N@@+]2(CC=C)C/C(=C\CO)[C@@H]6C[C@@H]12 (stereo not given in full)	inactive		
CNC(=O)c1c(I)c(C(=O)NCC(=O)Nc2c(I)c(C(=O)O)c(I)c(C(=O)NCCO)c2I)c(I)c(N(C)C(C)=O)c1I	inactive		
C=C1CCN([C@H](C)[C@](O)(Cn2cncn2)c2ccc(F)cc2F)CC1	inactive		
O=C(OC1C[C@@H]2CC3C[C@@H](C1)N2CC3=O)c1c[nH]c2ccccc12 (stereo not given in full)	inactive		
O=C(Cn1c(=O)sc2ccc(Cl)cc21)N1CCN(CCO)CC1	inactive		
CC(C)[C@H]1CC[C@H](C)C[C@H]1O	inactive		
CCCCCCCCCCCCCCCCOc1nc2ccc(C)cc2c(=O)o1	inactive		
CC(C)(CO)C(O)C(=O)NCCCC(=O)O (stereo not given)	inactive		
CC1=C(C(=O)OCCN(Cc2ccccc2)c2ccccc2)C(c2cccc([N+](=O)[O-])c2)C(P2(=O)OCC(C)(C)CO2)=C(C)N1 (stereo not given)	inactive		
CN(C)CC(c1ccc(O)cc1)C1(O)CCCCC1 (stereo not given)	inactive		
[2H]C([2H])([2H])C(CCC[C@@H](C)[C@H]1CC[C@H]2/C(=C/C=C3\C[C@@H](O)C[C@H](O)C3=C)CCC[C@]12C)C([2H])([2H])[2H]	inactive		
CCCCCCCCCCCCCCCC(=O)OC1CCCn2c1nc(C)c(CCN1CCC(c3noc4cc(F)ccc34)CC1)c2=O (stereo not given)	inactive		
NS(=O)(=O)c1ccc(-n2nc(C(F)(F)F)cc2-c2ccc(F)cc2)cc1	inactive		
COc1ccc(CCNCC(O)COc2cccc(C)c2)cc1OC (stereo not given)	inactive		
CC1(C)[C@@H]2CC[C@@]1(C)[C@H](OC(=O)CSC#N)C2	inactive		

Structure (SMILES)	Potency	activity change, negative = cytotoxicity	outcome
CC(C)(CO)[C@@H](O)C(=O)NCCC(=O)NCCSSCCNC(=O)CCNC(=O)[C@H](O)C(C)(C)CO	inactive		
CC(C)(C)NC(=O)[C@H]1CC[C@H]2[C@@H]3CC=C4C=C(C(=O)O)CC[C@]4(C)[C@H]3CC[C@]12C	inactive		
FC(F)OC(Cl)C(F)(F)F (stereo not given)	inactive		
NC[C@@H]1O[C@H](O[C@H]2[C@H](O)[C@H](O[C@H]3[C@@H](O)[C@H](N)C[C@H](N)[C@H]3O[C@H]3O[C@H](CN)[C@H](O)[C@H](O)[C@H]3N)O[C@@H]2CO)[C@@H](N)[C@@H](O)[C@@H]1O		2.87% [at 5.25 µM]	
CCCC(=O)Nc1ncnc2c1ncn2C1O[C@@H]2COP(=O)(O)O[C@H]2[C@H]1OC(=O)CCC (stereo not given in full)	inactive		
CCOc1ccc(CC2NC(=O)CCSSCC(C(=O)N3CCCC3C(=O)NC(CCCN)C(=O)NCC(N)=O)NC(=O)C(CC(N)=O)NC(=O)C(C(C)O)NC(=O)C(C(C)CC)NC2=O)cc1 (stereo not given) ([Mpa]Y(Et)ITNCP[Orn]G-NH2; disulfide 1-6; configuration not given here)	inactive		
C[C@H](NCCc1ccc(O)cc1)[C@H](O)c1ccc(O)cc1	inactive		
CN(C)CC(=O)O	inactive		
NCCCC(N)C(=O)O (stereo not given)	inactive		
C[C@H]1O[C@]2(CS1)CN1CCC2CC1	inactive		
CC(C)C(=O)OCC(=O)[C@@]12OC(C3CCCCC3)O[C@@H]1C[C@H]1[C@@H]3CCC4=CC(=O)C=C[C@]4(C)[C@H]3[C@@H](O)C[C@@]12C (stereo not given in full)	inactive		
C[N+](C)(C)CCOP(=O)([O-])OP(=O)(O)OC[C@H]1OC(n2ccc(N)nc2=O)[C@H](O)[C@@H]1O (stereo not given in full)			inactive [at 0.702 µM]
NC(=O)[C@@H]1CC[C@@H]2CN1C(=O)N2OS(=O)(=O)O	inactive		
NC(Cc1cc(I)c(Oc2cc(I)c(O)c(I)c2)c(I)c1)C(=O)O (stereo not given)	inactive		
CC1(C)S[C@@H]2[C@@H](N3C(=O)[C@@H](c4ccccc4)NC3(C)C)C(=O)N2[C@H]1C(=O)O	inactive		
O=C(O)C1CCc2cc(C3CCCCC3)c(Cl)cc21 (stereo not given)	inactive		
O=C(O)CCSC[C@H]1O[C@@H]2O[C@H]3[C@H](O)[C@@H](O)[C@@H](O[C@H]4[C@H](O)[C@@H](O)[C@@H](O[C@H]5[C@H](O)[C@@H](O)[C@@H](O[C@H]6[C@H](O)[C@@H](O)[C@@H](O[C@H]7[C@H](O)[C@@H](O)[C@@H](O[C@H]8[C@H](O)[C@@H](O)[C@@H](O[C@H]9[C@H](O)[C@@H](O)[C@@H](O[C@H]1[C@H](O)[C@H]2O)O[C@@H]9CSCCC(=O)O)O[C@@H]8CSCCC(=O)O)O[C@@H]7CSCCC(=O)O)O[C@@H]6CSCCC(=O)O)O[C@@H]5CSCCC(=O)O)O[C@@H]4CSCCC(=O)O)O[C@@H]3CSCCC(=O)O	inactive		
O=S(=O)(O)CCCS(=O)(=O)O	inactive		
CC(=O)O[C@]1(C(C)=O)CC[C@H]2[C@@H]3C[C@H](C)C4=CC(=O)C=C[C@]4(C)[C@@]3(F)[C@@H](O)C[C@@]21C	inactive		
CN(CCCCCCCCCCN(C)C(=O)Oc1cccc([N+](C)(C)C)c1)C(=O)Oc1cccc([N+](C)(C)C)c1	inactive		
